Bioassay records as filed in PubChem.
eIF4E-4G inh – eIF4E–eIF4G protein interaction inhibitors, primary screen, biochemical, uHTS, TR-FRET, eIF4GI fragment | TR-FRET eIF4E-eIF4GI(517-606) binding, 2 h | Eukaryotic translation initiation factor 4E (Mus musculus) + Eukaryotic translation … | inhibition, % at 21.7 µM | 0.37% of 220,000 active;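 further: 0% = full FRET control wells and 100% = background wells lacking eIF4GI fragment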
UBC9 SUMO inh – inhibitors of in vitro SUMOylation cascade, primary screen, biochemical, HTRF, uHTS; SUMO-conjugating enzyme UBC9 (Homo sapiens), P63279; HTRF SUMOylation assay, SAE1/SAE2 + UBC9; inhibition, % at 35 µM; 0.36% of 290,000 active; in the data active means inhibition above about 50%, passing the limit was not always enough; inconclusive means no clear call, values can overlap the other calls
Target sequence (P63279 whole entry, looked up): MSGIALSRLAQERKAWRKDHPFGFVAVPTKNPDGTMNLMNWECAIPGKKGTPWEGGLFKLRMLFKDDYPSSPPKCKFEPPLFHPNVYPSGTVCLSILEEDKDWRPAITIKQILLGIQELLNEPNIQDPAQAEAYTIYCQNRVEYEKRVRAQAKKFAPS
14-3-3 Bad inh – inhibitors of 14-3-3 zeta/Bad binding, primary screen, biochemical, TR-FRET, bovine 14-3-3 zeta; 0.71% of 220,000 active; inhibition, % at 21.7 µM; 14-3-3 protein zeta/delta (Bos taurus), P63103; TR-FRET 14-3-3zeta/Dy647-pBad peptide displacement, 1 h;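 active means inhibition above about 70%, limit read from the data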;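 further: 0% = full 14-3-3 plus peptide FRET controls and 100% = background without 14-3-3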
Target sequence (P63103 whole entry, looked up): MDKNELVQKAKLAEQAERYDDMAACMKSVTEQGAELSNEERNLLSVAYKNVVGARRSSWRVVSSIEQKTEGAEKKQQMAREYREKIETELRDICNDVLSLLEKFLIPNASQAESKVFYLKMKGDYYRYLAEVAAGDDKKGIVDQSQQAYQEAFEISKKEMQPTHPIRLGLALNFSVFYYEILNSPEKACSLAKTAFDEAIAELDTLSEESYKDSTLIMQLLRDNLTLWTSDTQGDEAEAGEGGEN
p47phox inh – p47phox/p22phox peptide binding inhibitors, primary screen, biochemical, uHTS, NADPH oxidase regulatory subunit; Neutrophil cytosol factor 1 (Homo sapiens), P14598; inhibition, % at 24.7 µM; fluorescence polarization, 2 h; 0.53% of 220,000 active;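 further: 0% = p47phox with labelled peptide and 100% = labelled peptide alone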
* marks the source's active call; other numbers are inactive results; [ ] = remark or other dose. Compounds with a hit are over-represented: about 1.3% of the library has one in this group of screens.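 How the source made its calls, unless noted: active means inhibition above about 30% (limit read from the data); inactive means the rest.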

Cc1c(C(=O)Oc2ccc(-c3cnc4ccccc4n3)cc2)cccc1[N+](=O)[O-] was read as eIF4E-4G inh 5, UBC9 SUMO inh 21, 14-3-3 Bad inh 21 and p47phox inh 17.
Cn1ccnc1C(O)(c1ccccc1)c1nccn1C was read as eIF4E-4G inh 2, UBC9 SUMO inh -2, 14-3-3 Bad inh -3 and p47phox inh 48*.
`C=CCN1C=C2C(=O)C(C)(OC(=O)CC)C(=O)C=C2C=C1CCCC` (configuration not stated) gave eIF4E-4G inh 97*, UBC9 SUMO inh -14, 14-3-3 Bad inh -7 and p47phox inh -13.
For O=C(N/N=C/c1ccncc1)c1cccc(S(=O)(=O)Nc2ccc(Cl)cc2)c1 the results were eIF4E-4G inh 92*, UBC9 SUMO inh 23, 14-3-3 Bad inh 40 and p47phox inh 17.
Screening COC(=O)CSc1nnc(-c2cccc(NC(=O)c3ccc(C)cc3)c2)n1C returned eIF4E-4G inh 72*, UBC9 SUMO inh 5, 14-3-3 Bad inh 37 and p47phox inh -2.
Screening O=C(NNS(=O)(=O)c1cc(Cl)c(Cl)cc1Cl)c1cccnc1 returned UBC9 SUMO inh 3.
`CCCNc1c(NS(=O)(=O)c2cccc(C#N)c2)c(=O)oc2ccccc12` gave UBC9 SUMO inh -10.
Screening Nc1nc(NC(=O)c2cccs2)nn1-c1ccccc1 returned eIF4E-4G inh 5, UBC9 SUMO inh -2, 14-3-3 Bad inh 82* and p47phox inh -5.
`COc1ccc(S(=O)(=O)N=C2C=C(C)C(=O)C(C)=C2)cc1` gave eIF4E-4G inh 4, UBC9 SUMO inh 17, 14-3-3 Bad inh 72* and p47phox inh -9.
For CCOC(=O)C1(Cc2cccc(OC)c2)CCN(Cc2cccc(OC)c2OC)CC1 the results were eIF4E-4G inh 4, UBC9 SUMO inh -8, 14-3-3 Bad inh -3 and p47phox inh 5.
COc1ccc(-c2cc3ccccc3n2CC(O)CN2CCCCC2)cc1 (configuration not stated) was read as eIF4E-4G inh 1, UBC9 SUMO inh 14, 14-3-3 Bad inh 9 and p47phox inh -4.
O=S(=O)(c1ccc(Br)s1)N1CCN(c2ccccn2)CC1 was read as eIF4E-4G inh 4, UBC9 SUMO inh 0, 14-3-3 Bad inh 85* and p47phox inh 9.
O=C(CSCc1ccccc1Br)N/N=C/c1ccccc1C(=O)O was read as eIF4E-4G inh -3, UBC9 SUMO inh 5, 14-3-3 Bad inh 83* and p47phox inh 7.
For CCC(NC(=O)Cc1c(C)c2c(cc(C)c3c(C)c(C)oc32)oc1=O)C(=O)O (configuration not stated) the results were UBC9 SUMO inh 54*.
For Cc1nnc(SCC(=O)N2CCc3ccccc32)s1 the results were eIF4E-4G inh -2, UBC9 SUMO inh 17, 14-3-3 Bad inh 21 and p47phox inh -10.
For Cc1ccc(Oc2nnc(-c3ccccc3)c3ccccc23)cc1 the results were eIF4E-4G inh 8, UBC9 SUMO inh -22, 14-3-3 Bad inh 7 and p47phox inh -5.
`O=C1CC(c2ccc(O)c(O)c2)Oc2c1ccc(O)c2O` (configuration not stated) gave eIF4E-4G inh 6, UBC9 SUMO inh 73*, 14-3-3 Bad inh 49 and p47phox inh -46.
For C#CCN(C(=O)Nc1ccccc1)c1ccccc1 the results were eIF4E-4G inh 15, UBC9 SUMO inh -1, 14-3-3 Bad inh 13 and p47phox inh -6.
Screening Cc1nc(-c2cccc(S(=O)(=O)N3CCCC(C)C3)c2)cs1 (configuration not stated) returned eIF4E-4G inh 12, UBC9 SUMO inh -17, 14-3-3 Bad inh 80* and p47phox inh -15.
`Cc1ccccc1OCCn1cnc2c(N)ncnc21` gave eIF4E-4G inh 5, UBC9 SUMO inh -23, 14-3-3 Bad inh 47 and p47phox inh 41*.
Screening Cc1ccc(NC(=O)c2cc(-c3ccco3)nc3ccccc23)cc1S(=O)(=O)N1CCOCC1 returned eIF4E-4G inh 9, UBC9 SUMO inh 36, 14-3-3 Bad inh -11 and p47phox inh -4.
`COc1ccc(Nc2nc(NCc3ccco3)nc(N/N=C/c3ccccc3)n2)cc1` gave eIF4E-4G inh -2, UBC9 SUMO inh 4, 14-3-3 Bad inh 81* and p47phox inh 2.
For COC(=O)C1=C(C)N(C)C(=O)NC1c1c(O)ccc2ccccc12 (configuration not stated) the results were UBC9 SUMO inh 2.
For COc1cc(C(C(=O)NCC2CCCO2)N(C(=O)Cn2nnc3ccccc32)c2ccc(C(C)=O)cc2)ccc1O (configuration not stated) the results were UBC9 SUMO inh 16.
For Cc1cccc(N2CCN(S(=O)(=O)c3ccc4c(c3)NC(=O)CO4)CC2)c1C the results were UBC9 SUMO inh -9.
For COc1cc(/C=C2\C(=O)N(c3ccccc3)N=C2C)ccc1Oc1ccc([N+](=O)[O-])cc1[N+](=O)[O-] the results were eIF4E-4G inh -14, 14-3-3 Bad inh -9 and p47phox inh 3.
Screening COc1cccc(NC(=O)Nc2ccc(C(C)(C)C)cc2)c1 returned eIF4E-4G inh 66*, UBC9 SUMO inh -38, 14-3-3 Bad inh -3 and p47phox inh -23.
CCn1c(SCC(=O)Nc2ccc(Cl)cc2)nc2nc3c(cc2c1=O)CCCC3 was read as eIF4E-4G inh 3, UBC9 SUMO inh -11, 14-3-3 Bad inh 10 and p47phox inh 1.
For O=C1CC(c2ccc(F)cc2)CC2=C1C(c1ccc([N+](=O)[O-])o1)Nc1ccccc1N2 (configuration not stated) the results were eIF4E-4G inh 8, UBC9 SUMO inh -3, 14-3-3 Bad inh -1 and p47phox inh -1.
`CN(CCC#N)C(=O)COC(=O)c1c2c(nc3ccccc13)/C(=C/c1ccco1)CC2` gave eIF4E-4G inh 7, UBC9 SUMO inh 53*, 14-3-3 Bad inh -10 and p47phox inh -10.
CCCCc1nc(SCC(=O)Nc2cc(C)on2)n[nH]1 was read as eIF4E-4G inh -5, UBC9 SUMO inh 7, 14-3-3 Bad inh -4 and p47phox inh -6.
For COc1ccc(Nc2cc(NCCCO)c([N+](=O)[O-])c3nonc23)cc1 the results were UBC9 SUMO inh 2.
`C=CCc1cc(C=O)cc(OC)c1OCc1ccc(C(=O)O)cc1` gave eIF4E-4G inh 0, UBC9 SUMO inh 20, 14-3-3 Bad inh -6 and p47phox inh -35.
`CC(C)(C)c1ccc(-c2n[nH]c(=S)n2CCCN2CCOCC2)cc1` gave eIF4E-4G inh -1, UBC9 SUMO inh 12, 14-3-3 Bad inh -8 and p47phox inh -5.
`O=C(CSc1nc2ccccc2c(=O)n1-c1ccccc1)NCc1ccc2c(c1)OCO2` gave UBC9 SUMO inh 5 and p47phox inh 53*.
c1ccc(-c2ccccc2OCCOCCN2CCNCC2)cc1 was read as eIF4E-4G inh 5, UBC9 SUMO inh 15, 14-3-3 Bad inh 27 and p47phox inh -4.
CN1CCN(c2nc(-c3ccccc3)c3cc(Cl)ccc3n2)CC1 was read as eIF4E-4G inh -3, UBC9 SUMO inh 17, 14-3-3 Bad inh -10 and p47phox inh -36.
